MEKK3 PB1 HTS: raises or lowers MEK5 binding to the human MEKK3 PB1 domain; 290,000 tested, 1.4% active; binding response (% of control), % at 10 µM; bead-based flow cytometry, Alexa488-MEK5 binding to MEKK3; actives lie on both sides; 0 = blocked by unlabeled MEK5, 100 = vehicle; Q99759;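 active = binding response more than 3 SD above or below the average of its plate-row segment, actives on both sides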;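 note: Alexa488 bead fluorescence after subtracting the streptavidin-only scavenger bead signal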
Target sequence (Q99759 whole entry, looked up, the tested form may be a part): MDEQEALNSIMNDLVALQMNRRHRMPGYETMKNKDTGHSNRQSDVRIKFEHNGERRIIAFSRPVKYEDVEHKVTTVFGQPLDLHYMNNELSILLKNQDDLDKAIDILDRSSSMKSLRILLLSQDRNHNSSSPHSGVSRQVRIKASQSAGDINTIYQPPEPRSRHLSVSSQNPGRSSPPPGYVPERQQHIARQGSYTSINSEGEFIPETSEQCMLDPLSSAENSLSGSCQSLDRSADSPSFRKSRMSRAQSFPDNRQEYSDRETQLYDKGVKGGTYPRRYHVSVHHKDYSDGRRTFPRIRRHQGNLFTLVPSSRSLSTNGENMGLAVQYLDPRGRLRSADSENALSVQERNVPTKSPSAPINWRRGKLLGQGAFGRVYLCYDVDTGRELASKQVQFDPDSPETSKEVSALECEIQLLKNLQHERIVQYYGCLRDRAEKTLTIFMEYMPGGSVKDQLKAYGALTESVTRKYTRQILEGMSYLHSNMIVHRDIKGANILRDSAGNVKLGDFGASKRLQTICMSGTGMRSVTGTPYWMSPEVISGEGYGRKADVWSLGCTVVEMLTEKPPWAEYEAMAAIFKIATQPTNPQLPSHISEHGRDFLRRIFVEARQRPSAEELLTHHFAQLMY
MEKK2 mut-MEK5: signal of MEK5 binding to mutant human MEKK2 PB1 domain; AID 1530; percent response, % at 10 µM; 290,000 tested, 0.35% active; bead flow cytometry, Alexa488-MEK5 binding to MEKK2 mutant; in the data active = percent response above about 24%, passing the limit was not always enough
Pf gamet viab: kills late stage P. falciparum gametocytes. P. falciparum stage V gametocytes, ATP luminescence, 24 h. inhibition, % at 10.9 µM. 150,000 tested, 0.065% active;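 active = inhibition above the mean plus 3 SD of compounds within the control limits, set per campaign, cut at about 38% in these data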
MEKK2wt PB1 HTS: raises or lowers MEK5 binding to wildtype human MEKK2 PB1 domain | bead flow cytometry, Alexa488-MEK5 binding to MEKK2 WT; actives lie on both sides | binding response (% of control), % at 10 µM | 290,000 tested, 1.1% active | AID 1531; in the data active = binding response below about 67% or above about 130%
Arbovirus anti: blocks arbovirus infection; inhibition, % at 10 µM; arbovirus infection cell-based antiviral screen; 200,000 tested, 0.37% active; in the data active = inhibition above about 30%
Of the large screens only hits and unclear results are named; the others gave an inactive call; [ ] = remark or other dose. This is a sample that favours compounds with a hit; in the whole collection about 2.4% have one here.

COc1nc(-c2ccccc2)ccc1-c1noc(-c2ccccc2)n1	none (no result: Pf gamet viab)
COc1ccc(N(CC(=O)NC2CCCCCC2)S(=O)(=O)c2ccc(C)cc2)cc1OC	none (no result: Pf gamet viab, Arbovirus anti)
CCOC(=O)c1sc(NC(=O)CCCn2nc([N+](=O)[O-])c(Cl)c2C)c(C(=O)OCC)c1C	none
Cc1ccc2nc(NC(=O)C3CCCN(S(=O)(=O)c4cnc[nH]4)C3)sc2c1 (centres undefined)	Arbovirus anti 59 (no result: Pf gamet viab)
CCOc1cccc2sc(N(CCCN(C)C)C(=O)c3ccc(S(=O)(=O)N(CC)Cc4ccccc4)cc3)nc12	MEKK2 mut-MEK5 54, MEKK2wt PB1 HTS 227 (no result: Pf gamet viab, Arbovirus anti)
CC(C)c1ccc(N=Cc2c(O)c3ccccc3oc2=O)cc1	none (no result: Pf gamet viab, Arbovirus anti)
C=CCN1c2ccccc2[C@]23C[C@@H](C(=O)OC)N(C(C)=O)C2=NC(C(=O)OC)=C(C(=O)OC)[C@H]13	none (no result: Pf gamet viab, Arbovirus anti)
OC(CNC1CCCCC1)CNC1CCCCC1	Arbovirus anti 39.2
CCOC(=O)c1c(NC(=O)CSc2ncn[nH]2)sc(C)c1C	Arbovirus anti 45
CCN(CC)C(=O)c1[nH]cnc1C(=O)N[C@@H](CC(C)C)C(=O)OCc1ccccc1	none
Cc1oc(-c2cc(F)ccc2F)nc1CN1CCN(C)C(=O)[C@@H]1C	MEKK2wt PB1 HTS 22
CCOC(=O)c1c(NC(=O)COc2ccccc2C#N)sc2c1CC(C)(C)NC2(C)C	MEKK2wt PB1 HTS 134 (no result: Pf gamet viab, Arbovirus anti)
Cc1ccc2c(c1)C1CC(C)(O2)N(c2cccc(C(=O)NC3CCN(Cc4ccccc4)CC3)c2)C(=O)N1 (centres undefined)	none (no result: Pf gamet viab, Arbovirus anti)
CCSc1nc2c(sc3nc(C)cc(C)c32)c(=O)[nH]1	Arbovirus anti 37 (no result: MEKK3 PB1 HTS, MEKK2 mut-MEK5, Pf gamet viab, MEKK2wt PB1 HTS)
Oc1ccc2ccccc2c1C=Nc1cc(C(F)(F)F)ccc1N1CCCC1	MEKK2wt PB1 HTS 6.0 (no result: Pf gamet viab)
COc1ccc(CN(C(=O)c2oc3ccccc3c2C)C2CCS(=O)(=O)C2)cc1OC (centres undefined)	Arbovirus anti 87.3 (no result: Pf gamet viab)
CC(=O)Nc1nnc(CSCc2ccccc2F)s1	none (no result: Arbovirus anti)
Cc1ccc(NC(=S)/C(=C(\[O-])c2ccc(F)cc2)[n+]2ccccc2)cc1	Pf gamet viab 39
CSC1=NSC2=NC(=O)/C(=C/c3coc4ccccc4c3=O)C(=N)N12	none
CC1(C)Cc2c(sc(NC(=O)c3ccc(C(=O)c4ccccc4)cc3)c2C(N)=O)C(C)(C)N1	MEKK2wt PB1 HTS 150 (no result: Pf gamet viab, Arbovirus anti)
CC1CC(C)CN(C(=O)CCn2c(=O)oc3ccccc32)C1 (centres undefined)	none (no result: Pf gamet viab, Arbovirus anti)
CCN1CCN(C(CNS(=O)(=O)c2ccccc2)c2cccnc2)CC1 (centres undefined)	none (no result: Pf gamet viab, Arbovirus anti)
N=c1c2c(ncn1CCCO)Oc1cc(O)ccc1C2c1ccccc1 (centres undefined)	MEKK2wt PB1 HTS -4.0 (no result: Arbovirus anti)
O=C(O)c1cc(N/N=C2/CC(c3ccccc3)Oc3ccccc32)ccc1Cl (centres undefined)	Arbovirus anti 32.0 (no result: Pf gamet viab)
Cc1cc(C)c(OCCCCCn2ccnc2)c(C)c1	none (no result: Arbovirus anti)
COC(=O)c1ccccc1NC(=O)CSc1nnc(C(C)NC(=O)c2ccc(Cl)cc2Cl)n1C (centres undefined)	none
CCc1ccc2nc(N3C(=O)C(O)=C(C(=O)c4ccco4)C3c3cccs3)sc2c1 (centres undefined)	none (no result: Pf gamet viab)
CN(C)c1ncc(C2=C(Cl)C(=O)C(N3CCCC3)=C(Cl)C2=O)s1	none
CN(CCCC[C@H](CNCc1ccc(-c2ccccc2)cc1)N1C[C@H](c2ccccc2)N(CCc2ccc(Cl)c(Cl)c2)C(=O)C1=O)Cc1ccc(-c2ccccc2)cc1	MEKK2 mut-MEK5 78, MEKK2wt PB1 HTS 228 (no result: Pf gamet viab, Arbovirus anti)
Cc1ccc(S(=O)(=O)N2CCC(N3CCC(C)CC3)CC2)cc1	none (no result: Pf gamet viab, Arbovirus anti)
O=C(CSc1nc2ccccc2c(=O)n1-c1ccccc1)N/N=C/C=C/c1ccccc1[N+](=O)[O-]	none
C=CCNC(=O)/C(C#N)=C/c1ccccc1[N+](=O)[O-]	MEKK2wt PB1 HTS 4.0 (no result: Pf gamet viab)
O=C(O)C(Cc1ccccc1)N=Cc1c(O)c2ccccc2oc1=O (centres undefined)	Arbovirus anti 31
COc1ccc(C2=Nn3c(nnc3-c3ccncc3)SC2)cc1OC	Arbovirus anti 49 (no result: Pf gamet viab)
COc1ccc(-n2nc3c(N4CCC(C(=O)N5CCC(C)CC5)CC4)nnc(C)c3c2C)cc1	MEKK3 PB1 HTS 139, MEKK2 mut-MEK5 920, MEKK2wt PB1 HTS 476 (no result: Pf gamet viab, Arbovirus anti)
Cc1cccc(C)c1NC(=O)C1c2cccc[n+]2CC(=O)N1Cc1ccc2c(c1)OCO2 (centres undefined)	MEKK2wt PB1 HTS 50.0
Cc1oc(-c2ccccc2Cl)nc1CSCC(=O)NC1CCCC1	none (no result: Pf gamet viab)
CN(C)C(=O)COC(=O)c1ccccc1Nc1ccc(SC(F)F)cc1	Arbovirus anti 33
Cc1noc(C)c1C(=O)OCC(=O)Nc1cc(Cl)ccc1Oc1ccccc1	Arbovirus anti 47.3 (no result: Pf gamet viab)
Cc1nc2nc(C)c(NS(=O)(=O)c3ccc(Cl)s3)c(=O)n2[nH]1	none (no result: Pf gamet viab, Arbovirus anti)
O=C(O)c1ccc(Oc2ccc(C(F)(F)F)cn2)cc1	none
CC(CCc1ccccc1)NC(=O)c1cc2sccc2n1C (centres undefined)	Arbovirus anti 42 (no result: Pf gamet viab)
Cc1ccc2c(c1)c1c(n2CC(O)Cn2c(C)nc3ccccc32)C(=O)CCC1 (centres undefined)	Arbovirus anti 37 (no result: Pf gamet viab)
O=C(Nc1nnc(SCc2ccccc2Cl)s1)C1COc2ccccc2O1 (centres undefined)	Arbovirus anti 41 (no result: Pf gamet viab)
O=C(Cn1nc(CNc2ccc(Cl)cc2)[n+]2c1CCCCC2)c1ccccc1	none
O=C1/C(=C/c2ccc([N+](=O)[O-])cc2)C=C(c2ccccc2)N1c1ccccc1	none (no result: Pf gamet viab)
O=C(O)CSc1nnc(CNc2cccc(C(F)(F)F)c2)n1Cc1ccco1	Arbovirus anti 33.5 (no result: Pf gamet viab)
CC(C)c1ccc(C(C(=O)NC2CCCCC2)N(C(=O)c2csnn2)C2CC2)cc1 (centres undefined)	none (no result: Pf gamet viab, Arbovirus anti)
CCCCc1cc2c(cn1)=C(OC(=O)c1cnc3ccccc3n1)C(C)(OC(=O)CC)C(=O)C=2 (centres undefined)	MEKK2wt PB1 HTS 143 (no result: Arbovirus anti)
Nc1ccccc1S(=O)(=O)NCCCCc1ccccc1	none (no result: Pf gamet viab, Arbovirus anti)
Cn1c(=O)c2c(ncn2CC(=O)N2CCOCC2)n(C)c1=O	none (no result: Pf gamet viab)
COc1cc(C(C(=O)NCC2CCCO2)N(C(=O)Cn2nnc3ccccc32)c2ccc(C(C)=O)cc2)ccc1O (centres undefined)	none (no result: Pf gamet viab, Arbovirus anti)
COCCn1c(-c2ccccc2Cl)nc2c(c(=O)c3ccccc3n2C)c1=O	Arbovirus anti 31
COCC(=O)Nc1ccc(Br)cc1C	Pf gamet viab 39
O=C(Nc1ccc(NC(=O)c2ccccc2Cl)cc1)c1cccnc1	MEKK3 PB1 HTS 39.0[inhibitor], MEKK2wt PB1 HTS 53.0[inhibitor] (no result: Pf gamet viab, Arbovirus anti)
N#Cc1ccc(NC(=O)Cn2cnc(S(=O)(=O)N3CCCCC3)c2)cc1	none (no result: Pf gamet viab, Arbovirus anti)
O=Cc1cn(-c2ccccc2)nc1-c1cc2cc(O)ccc2oc1=O	Arbovirus anti 33.2
O=C(Cn1c(=O)oc2ccccc21)Nc1ccc(Cl)cc1Cl	none (no result: Pf gamet viab, Arbovirus anti)
CCOc1cc(/C=C/C(=O)Nc2ccc(C(=O)NCCN(CC)CC)cc2)ccc1OCC(C)C	MEKK2wt PB1 HTS 138
CCn1c(CNC(=O)c2cccs2)nnc1SCC(=O)Nc1cc(Cl)ccc1C	none (no result: Pf gamet viab)
CC(C)Cc1nn2c(N)c(/C=C3\C=Nc4ccccc43)c(=O)nc2s1	Arbovirus anti 37.2
O=C(Nc1scc(-c2cccs2)c1C(=O)O)c1cccs1	Arbovirus anti 50 (no result: Pf gamet viab)

Source: PubChem BioAssay
